The text below walks through data of paper PMC5540273 (PLoS ONE, 2017).

Test systems include PAK6; PAK7; PDGFRA; PDGFRB; PDPK1; PFTAIRE2.
What all share (conditions): n = 1
Another experiment has as its system T1, PCTK1.
T1 construct: gene CDK16

The next experiment concerns T2, PCTK2.
T2 construct: gene CDK17

In a further experiment the test system is T3, PCTK3.
T3 construct: gene CDK18

The subject of another experiment is T4, PFTK1.
T4 construct: gene CDK14

Where [1] appears, read: concentration: 1 μM,replicates: in singlicate, 1 µM.
Where [2] appears, read: concentration: 1 μM, replicates: in singlicate.

“And” between values parts separate entries of the source, which are not always exact repeats. Equal values may be shown once. Read-outs that look alike come from different tables or passages of the source.
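Further: KINOMEscan kinase panel screen.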

For the molecule `CSc1nn2c(=O)cc(N3CCOCC3)nc2n1Cc1cccc(C(F)(F)F)c1C` [GSK2363608], the “%Inh” value is 12% and 0% in the experiment on PAK6 (setting [1]); 1% and 0% in the experiment with PAK7 (setting [1]); 2% in the experiment on PCTK1 (setting [2]); 0% in the experiment with PCTK2 (setting [2]); 0% and 5% with PCTK3 (setting [1]); 15% and 0% in the experiment with PDGFRA (setting [1]). Moreover, the “%Inh” value in the experiment on PDGFRB (setting [1]) was 12% and 8%; with PDPK1 (setting [1]), 7% and 0%; with PFTAIRE2 (setting [1]), 23% and 6%; in the experiment with PFTK1 (setting [1]), 21% and 6%.

With `Fc1cc(Cl)ccc1Nc1ccnc2cc(I)ccc12` [GW551191], the “%Inh” value in the experiment on PAK6 (setting [2]) is 0%; with PAK7 (setting [2]), 0%; with PCTK1 (setting [2]), 4%; in the experiment on PCTK2 (setting [2]), 0%; in the experiment with PCTK3 (setting [2]) it was 0%; in the experiment on PDGFRA (setting [2]) it was 9%. For the same molecule, the “%Inh” value is on record as 88% with PDGFRB (setting [2]), 0% with PDPK1 (setting [2]), 9% in the experiment with PFTAIRE2 (setting [2]) and 4% with PFTK1 (setting [2]).

Turning to `Cc1cccc(-c2nc(Nc3ccc4[nH]ncc4c3)c3ccccc3n2)n1` [GW857175], the “%Inh” value came out at 4% in the experiment with PAK6 (setting [2]); 0% in the experiment on PAK7 (setting [2]); 23% with PCTK1 (setting [2]); 2% in the experiment on PCTK2 (setting [2]); 15% in the experiment with PCTK3 (setting [2]); 19% in the experiment on PDGFRA (setting [2]). The “%Inh” value was 0% in the experiment with PDGFRB (setting [2]), 39% in the experiment with PDPK1 (setting [2]), 0% with PFTAIRE2 (setting [2]) and 9% in the experiment with PFTK1 (setting [2]).

As for `NC(=O)c1nnc2ccccc2c1N`, the “%Inh” value in the experiment on PAK6 (setting [2]) is 4%; in the experiment on PAK7 (setting [2]), 0%; in the experiment on PCTK1 (setting [2]) it was 6%; in the experiment on PCTK2 (setting [2]), 0%; in the experiment on PCTK3 (setting [2]) it was 7%; in the experiment with PDGFRA (setting [2]), 12%. For the same molecule, the “%Inh” value in the experiment with PDGFRB (setting [2]) stood at 9%; in the experiment on PDPK1 (setting [2]), 7%; in the experiment with PFTAIRE2 (setting [2]), 14%; with PFTK1 (setting [2]) it was 5%.

Turning to `COc1cc2ncn(-c3cc(OCC4CCCO4)c(C(N)=O)s3)c2cc1OC` (stereo not drawn) [GSK204607], the “%Inh” value with PAK6 (setting [2]) is listed as 0%; in the experiment on PAK7 (setting [2]), 12%; with PCTK1 (setting [2]), 0%; in the experiment with PCTK2 (setting [2]), 0%; with PCTK3 (setting [2]), 0%; with PDGFRA (setting [2]), 0%. Also, the “%Inh” value with PDGFRB (setting [2]) turned out to be 32%; with PDPK1 (setting [2]), 0%; with PFTAIRE2 (setting [2]) it was 1%; in the experiment with PFTK1 (setting [2]) it was 24%.

As for `COc1cc(Nc2nccc(N3CCC(NC(=O)Nc4cc(C)ccc4C)C3)n2)cc(OC)c1OC` (stereo not drawn) [GSK1379762], the “%Inh” value in the experiment with PAK6 (setting [2]) is 0%; in the experiment on PAK7 (setting [2]) it was 0%; with PCTK1 (setting [2]), 9%; with PCTK2 (setting [2]), 24%; in the experiment on PCTK3 (setting [2]), 33%; in the experiment with PDGFRA (setting [2]), 8%. The “%Inh” value is recorded as 42% with PDGFRB (setting [2]), 11% in the experiment with PDPK1 (setting [2]), 24% with PFTAIRE2 (setting [2]) and 21% in the experiment on PFTK1 (setting [2]).

For the molecule `Cc1cccc(-c2cc(Nc3ccncc3)c3ccccc3n2)n1` [GSK223675], the “%Inh” value came to 0% in the experiment with PAK6 (setting [2]); 0% with PAK7 (setting [2]); 13% in the experiment on PCTK1 (setting [2]); 7% in the experiment on PCTK2 (setting [2]); 0% in the experiment on PCTK3 (setting [2]); 2% with PDGFRA (setting [2]). The “%Inh” value in the experiment with PDGFRB (setting [2]) turned out to be 23%; in the experiment with PDPK1 (setting [2]) it was 0%; in the experiment with PFTAIRE2 (setting [2]), 27%; in the experiment on PFTK1 (setting [2]), 16%.

Take `CCCc1ccc(S(=O)(=O)NC2CCN(c3ccnc(Nc4ccc(F)cc4)n3)C2)cc1` (stereo not drawn) [GSK1379715]: the “%Inh” value in the experiment with PAK6 (setting [2]) was found to be 0%; with PAK7 (setting [2]), 0%; with PCTK1 (setting [2]) it was 0%; in the experiment on PCTK2 (setting [2]), 0%; with PCTK3 (setting [2]), 19%; in the experiment on PDGFRA (setting [2]), 0%. Moreover, the “%Inh” value stood at 16% with PDGFRB (setting [2]), 82% with PDPK1 (setting [2]), 0% in the experiment with PFTAIRE2 (setting [2]) and 1% with PFTK1 (setting [2]).

On to `Cn1ccc2ncnc(Oc3ccc(NC(=O)Nc4ccccc4)cc3)c21`, for which the “%Inh” value in the experiment with PAK6 (setting [2]) amounted to 0%; in the experiment with PAK7 (setting [2]), 0%; in the experiment on PCTK1 (setting [2]), 1%; in the experiment on PCTK2 (setting [2]), 4%; with PCTK3 (setting [2]), 1%; in the experiment on PDGFRA (setting [2]) it was 97.6%. The “%Inh” value is 100% in the experiment with PDGFRB (setting [2]), 0% in the experiment on PDPK1 (setting [2]), 0% in the experiment on PFTAIRE2 (setting [2]) and 0% in the experiment on PFTK1 (setting [2]).

As to `CC1=C(C(=O)Nc2cc3cn[nH]c3cc2F)C(c2ccc(C(F)(F)F)cc2)CC(=O)N1` (stereo not drawn) [GSK429286], the “%Inh” value in the experiment with PAK6 (setting [2]) is on record as 0%; in the experiment with PAK7 (setting [2]) it was 0%; in the experiment with PCTK1 (setting [2]) it was 3%; in the experiment on PCTK2 (setting [2]), 0%; in the experiment with PCTK3 (setting [2]), 5%; with PDGFRA (setting [2]), 0%. For the same molecule, the “%Inh” value in the experiment on PDGFRB (setting [2]) turned out to be 18%; in the experiment on PDPK1 (setting [2]), 0%; in the experiment on PFTAIRE2 (setting [2]), 0%; in the experiment with PFTK1 (setting [2]), 12%.

As for `Cc1c(Cn2ccn3c(=O)cc(N4CCOCC4)nc23)cccc1C(F)(F)F` [GSK2289044], the “%Inh” value in the experiment on PAK6 (setting [2]) is on record as 4%; in the experiment with PAK7 (setting [2]) it was 27%; with PCTK1 (setting [2]), 2%; with PCTK2 (setting [2]) it was 0%; in the experiment on PCTK3 (setting [2]), 8%; in the experiment on PDGFRA (setting [2]) it was 0%. The “%Inh” value in the experiment with PDGFRB (setting [2]) is given as 21%; in the experiment with PDPK1 (setting [2]), 17%; in the experiment with PFTAIRE2 (setting [2]), 17%; with PFTK1 (setting [2]), 13%.

Consider `Cc1cc(N2Cc3ccccc3C2)nc(Nc2ccc(S(=O)(=O)N3CCOCC3)cc2)n1.Cl` [GSK1669917], for which the “%Inh” value with PAK6 (setting [2]), in the experiment on PAK7 (setting [2]), in the experiment with PCTK1 (setting [2]), with PCTK2 (setting [2]), in the experiment on PCTK3 (setting [2]) and in the experiment with PDGFRA (setting [2]) was 0% each time. For the same molecule, the “%Inh” value was 2% in the experiment on PDGFRB (setting [2]), 0% with PDPK1 (setting [2]), 0% with PFTAIRE2 (setting [2]) and 23% in the experiment with PFTK1 (setting [2]).

For the molecule `Cc1ccc(NC(=O)Nc2cccc(C(F)(F)F)c2)cc1` [GSK955403], the “%Inh” value in the experiment with PAK6 (1 µM) worked out at 36%; with PAK7 (1 µM), 1%; in the experiment with PCTK1 (1 µM), 0%; in the experiment on PCTK2 (1 µM), 2%; in the experiment with PCTK3 (1 µM), 0%; in the experiment on PDGFRA (1 µM), 0%. Also, the “%Inh” value in the experiment with PDGFRB (1 µM) was 45%; in the experiment on PDPK1 (1 µM), 14%; with PFTAIRE2 (1 µM) it was 1%; in the experiment with PFTK1 (1 µM), 5%.

Consider `COc1ccc2nc(-c3cccc(C)n3)nc(Nc3ccncc3)c2c1` [GSK204919], for which the “%Inh” value in the experiment with PAK6 (setting [2]) turned out to be 0%; with PAK7 (setting [2]), 1%; in the experiment on PCTK1 (setting [2]), 5%; in the experiment with PCTK2 (setting [2]), 0%; in the experiment on PCTK3 (setting [2]) it was 36%; in the experiment with PDGFRA (setting [2]), 0%. In addition, the “%Inh” value with PDGFRB (setting [2]) was 25%; in the experiment on PDPK1 (setting [2]), 12%; in the experiment on PFTAIRE2 (setting [2]), 0%; in the experiment on PFTK1 (setting [2]) it was 14%.

Take `O=C(Nc1n[nH]c2cc(-c3cccc(F)c3F)ccc12)C1CC1` [SB-733894]: the “%Inh” value with PAK6 (setting [2]) turned out to be 0%; in the experiment on PAK7 (setting [2]) it was 1%; in the experiment on PCTK1 (setting [2]), 0%; with PCTK2 (setting [2]), 8%; in the experiment on PCTK3 (setting [2]), 5%; with PDGFRA (setting [2]), 23%. Also, the “%Inh” value in the experiment with PDGFRB (setting [2]) is given as 51%; in the experiment with PDPK1 (setting [2]) it was 19%; in the experiment with PFTAIRE2 (setting [2]) it was 0%; in the experiment on PFTK1 (setting [2]), 0%.

Regarding `Cl.NC(=O)c1cccc(Nc2nccc(Nc3ccc(Oc4cccc(Cl)c4)c(Cl)c3)n2)c1` [GW659008], the “%Inh” value with PAK6 (setting [2]) was 0%; in the experiment with PAK7 (setting [2]), 5%; with PCTK1 (setting [2]), 0%; with PCTK2 (setting [2]) it was 7%; in the experiment with PCTK3 (setting [2]), 9%; in the experiment on PDGFRA (setting [2]), 0%. In addition, the “%Inh” value in the experiment on PDGFRB (setting [2]) came out at 68%; in the experiment with PDPK1 (setting [2]) it was 0%; in the experiment on PFTAIRE2 (setting [2]) it was 4%; with PFTK1 (setting [2]), 8%.

On to `Nc1nc(-c2nccs2)c(-c2ccnc3ccccc23)s1` [GW693542], for which the “%Inh” value with PAK6 (setting [2]) came to 9%; with PAK7 (setting [2]) it was 0%; with PCTK1 (setting [2]), 8%; in the experiment with PCTK2 (setting [2]), 0%; with PCTK3 (setting [2]), 5%; in the experiment on PDGFRA (setting [2]) it was 0%. Also, the “%Inh” value in the experiment with PDGFRB (setting [2]) came out at 1%; in the experiment with PDPK1 (setting [2]), 0%; with PFTAIRE2 (setting [2]), 13%; in the experiment with PFTK1 (setting [2]) it was 17%.

`COc1cccc(-c2cc(-c3c[nH]nc3-c3ccccn3)ccn2)c1` [GW680338]: the “%Inh” value in the experiment with PAK6 (setting [2]) amounted to 3%; with PAK7 (setting [2]), 9%; with PCTK1 (setting [2]), 0%; in the experiment with PCTK2 (setting [2]), 0%; in the experiment on PCTK3 (setting [2]), 8%; in the experiment on PDGFRA (setting [2]) it was 0%. For the same molecule, the “%Inh” value is reported as 8% in the experiment with PDGFRB (setting [2]), 0% in the experiment on PDPK1 (setting [2]), 10% in the experiment on PFTAIRE2 (setting [2]) and 1% with PFTK1 (setting [2]).
